# Measured values published in PubChem BioAssay (NCI).
# The panel holds about 79,000 compounds, 15% with a hit somewhere; the sample as a whole holds those more often. Unmarked numbers belong to inactive results. Activity calls are given as the source filed them. Rule as the data show it: active = growth inhibition above about 70%; inactive = the rest.
# Tests used:
# [1] = NCI Yeast Anticancer Drug Screen. Data for the rad52 strain (AID 147);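 also: 0% = growth of vehicle-treated control cultures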; details: S. cerevisiae rad52 mutant growth inhibition, hits give high values
# Procedure, shortened: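 DNA repair-defective yeast; compound exposure; growth scored against vehicle controls.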
# [2] = NCI Yeast Anticancer Drug Screen. Data for the wt1 strain (AID 149);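 also: 0% = growth of vehicle-treated wt1 cultures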; details: S. cerevisiae wt1 strain (SPY 50644) growth inhibition, hits give high values
# Procedure, shortened: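 Compounds are added to wt1 yeast cultures. Growth is then measured. Inhibition is expressed relative to vehicle-treated controls.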
# [3] = NCI Yeast Anticancer Drug Screen. Data for the rad50EPP+ strain (AID 151);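 also: 0% = growth of vehicle-treated control cultures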; details: S. cerevisiae rad50 mutant strain, hits give high values
# Procedure, shortened: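 rad50EPP+ yeast treated with test compounds. Readout: growth vs vehicle control.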
# [4] = NCI Yeast Anticancer Drug Screen. Data for the mgt1 strain (AID 153); details: S. cerevisiae mgt1 mutant growth inhibition, hits give high values
# Procedure, shortened: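 Growth inhibition relative to vehicle controls was scored for the mgt1 yeast strain after compound exposure.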
# [5] = NCI Yeast Anticancer Drug Screen. Data for the rad50 strain (AID 155);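 also: 0% = growth of vehicle-only cultures of the same strain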; details: S. cerevisiae rad50 strain growth inhibition, hits give high values
# Procedure, shortened: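 Inhibition values express reduced yeast growth in compound-treated cultures relative to vehicle-treated controls.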
# [6] = NCI Yeast Anticancer Drug Screen. Data for the mec2-1 strain (AID 157); details: S. cerevisiae mec2-1 strain, hits give high values
# Procedure, shortened: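 Growth inhibition is read against vehicle-treated controls after compound exposure of the mec2-1 yeast strain, which is defective in DNA damage repair or cell cycle control.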
# [7] = NCI Yeast Anticancer Drug Screen. Data for the rad14 strain (AID 159);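 also: 0% = growth of vehicle-treated control cultures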; details: S. cerevisiae rad14 strain growth inhibition, hits give high values
# Procedure, shortened: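 A mutant yeast strain defective in DNA damage repair is treated with compound; inhibition of its growth is scored against untreated, vehicle-exposed cultures.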
# [8] = NCI Yeast Anticancer Drug Screen. Data for the sgs1 mgt1 strain (AID 161);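 also: 0% = growth of cultures given vehicle only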; details: S. cerevisiae sgs1 mgt1 strain, hits give high values
# Procedure, shortened: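 Growth of a repair-deficient yeast mutant was monitored after compound treatment and expressed as inhibition relative to vehicle-treated cultures.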
# [9] = NCI Yeast Anticancer Drug Screen. Data for the CLN2oe strain (AID 163);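 also: 0% = growth of vehicle-only control cultures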; details: S. cerevisiae CLN2oe strain, hits give high values
# Procedure, shortened: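 Compound-treated yeast; growth vs vehicle ctrl = % inhibition. Genetically altered strain (cell-cycle control).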
# [10] = NCI Yeast Anticancer Drug Screen. Data for the cln2 rad14 strain (AID 165);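 also: 0% = growth equal to vehicle treated cultures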; details: S. cerevisiae cln2 rad14 strain, hits give high values
# Procedure, shortened: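 Growth inhibition, relative to vehicle-treated controls, is the read-out. The test organism is a yeast strain with defined genetic alterations, cln2 rad14.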
# [11] = NCI Yeast Anticancer Drug Screen. Data for the bub3 strain (AID 167); details: S. cerevisiae bub3 mutant strain, hits give high values
# Procedure, shortened: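 Steps: expose the mutant yeast strain to compound; grow alongside vehicle-treated cultures; measure growth; express inhibition against the vehicle cultures.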
# [12] = NCI Yeast Anticancer Drug Screen. Data for the wt2 strain (AID 169);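 also: 0% = growth of vehicle-treated yeast cultures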; details: S. cerevisiae wt2 strain growth inhibition, hits give high values
# Procedure, shortened: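 Compound exposure of yeast; growth compared with vehicle controls; inhibition reported.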
# [13] = NCI Yeast Anticancer Drug Screen. Data for the mlh1 strain (AID 171);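 also: 0% = growth of vehicle-treated control cultures of the same strain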; details: S. cerevisiae mlh1 strain growth inhibition, hits give high values
# Procedure, shortened: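 Compounds are applied to a genetically altered yeast strain, and its growth is compared with that of vehicle-treated cultures to give percent inhibition.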
# [14] = NCI Yeast Anticancer Drug Screen. Data for the sgs1 strain (AID 173);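 also: 0% = growth of vehicle-only control cultures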; details: S. cerevisiae sgs1 mutant, hits give high values
# Procedure, shortened: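 Compounds applied to genetically altered yeast; growth compared with vehicle-treated cultures to give % inhibition.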
# [15] = NCI Yeast Anticancer Drug Screen. Data for the mlh1 rad18 strain (AID 175); details: S. cerevisiae mlh1 rad18 strain growth inhibition, hits give high values
# Procedure, shortened: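 Cells of a genetically altered yeast strain, deficient in DNA damage repair, were treated with compound. Their growth was then compared with that of vehicle-treated cultures to give inhibition.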
# [16] = NCI Yeast Anticancer Drug Screen. Data for the rad18 strain (AID 177); details: S. cerevisiae rad18 mutant growth inhibition, hits give high values
# Procedure, shortened: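 Compounds are applied to a repair-deficient yeast strain, and growth is compared with that of vehicle-treated cultures to give percent inhibition.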
# [17] = at 5.0 µM (retest, dose inferred, filed as 0.5)
# [18] = at 50.0 µM (retest, dose inferred, filed as 5.0)
structure (smiles),measurement,setting,value
O=C(OCC=C1CCCC1)c1cc([N+](=O)[O-])cc([N+](=O)[O-])c1,growth inhibition,[1]; at 1.2 µM,-1%
same,growth inhibition,[1]; at 3.7 µM,2%
same,growth inhibition,[1]; at 11.0 µM,21%
same,growth inhibition,[1]; at 33.0 µM,85% (active)
same,growth inhibition,[1]; at 100.0 µM,96% (active)
same,growth inhibition,[2]; at 1.2 µM,-6%
same,growth inhibition,[2]; at 3.7 µM,-1%
same,growth inhibition,[2]; at 11.0 µM,10%
same,growth inhibition,[2]; at 33.0 µM,86% (active)
same,growth inhibition,[2]; at 100.0 µM,98% (active)
same,growth inhibition,[3]; at 1.2 µM,3%
same,growth inhibition,[3]; at 3.7 µM,16%
same,growth inhibition,[3]; at 11.0 µM,53%
same,growth inhibition,[3]; at 33.0 µM,87% (active)
same,growth inhibition,[3]; at 100.0 µM,92% (active)
same,growth inhibition,[4]; at 1.2 µM,-1%
same,growth inhibition,[4]; at 3.7 µM,-1%
same,growth inhibition,[4]; at 11.0 µM,16%
same,growth inhibition,[4]; at 33.0 µM,95% (active)
same,growth inhibition,[4]; at 100.0 µM,98% (active)
same,growth inhibition,[5]; at 1.2 µM,0%
same,growth inhibition,[5]; at 3.7 µM,4%
same,growth inhibition,[5]; [17],11%
same,growth inhibition,[5]; at 11.0 µM,18%
same,growth inhibition,[5]; at 33.0 µM,86% (active)
same,growth inhibition,[5]; [18],57%
same,growth inhibition,[5]; at 50.0 µM,4.3%
same,growth inhibition,[5]; at 100.0 µM,96% (active)
same,growth inhibition,[6]; at 1.2 µM,-3%
same,growth inhibition,[6]; at 3.7 µM,-2%
same,growth inhibition,[6]; [17],3%
same,growth inhibition,[6]; at 11.0 µM,13%
same,growth inhibition,[6]; at 33.0 µM,89% (active)
same,growth inhibition,[6]; [18],48%
same,growth inhibition,[6]; at 50.0 µM,-14.6%
same,growth inhibition,[6]; at 100.0 µM,98% (active)
same,growth inhibition,[7]; at 1.2 µM,-2%
same,growth inhibition,[7]; at 3.7 µM,1%
same,growth inhibition,[7]; at 11.0 µM,12%
same,growth inhibition,[7]; at 33.0 µM,71% (active)
same,growth inhibition,[7]; at 100.0 µM,97% (active)
same,growth inhibition,[8]; [17],-2%
same,growth inhibition,[8]; [18],81% (active)
same,growth inhibition,[8]; at 50.0 µM,2.55%
same,growth inhibition,[9]; at 1.2 µM,-6%
same,growth inhibition,[9]; at 3.7 µM,1%
same,growth inhibition,[9]; at 11.0 µM,9%
same,growth inhibition,[9]; at 33.0 µM,60%
same,growth inhibition,[9]; at 100.0 µM,96% (active)
same,growth inhibition,[10]; [17],-24%
same,growth inhibition,[10]; [18],4%
same,growth inhibition,[10]; at 50.0 µM,-6.45%
same,growth inhibition,[11]; at 1.2 µM,-6%
same,growth inhibition,[11]; at 3.7 µM,-6%
same,growth inhibition,[11]; [17],-21%
same,growth inhibition,[11]; at 11.0 µM,-1%
same,growth inhibition,[11]; at 33.0 µM,61%
same,growth inhibition,[11]; [18],70% (active)
same,growth inhibition,[11]; at 50.0 µM,5.55%
same,growth inhibition,[11]; at 100.0 µM,96% (active)
same,growth inhibition,[12]; at 1.2 µM,-3%
same,growth inhibition,[12]; at 3.7 µM,-3%
same,growth inhibition,[12]; at 11.0 µM,16%
same,growth inhibition,[12]; at 33.0 µM,97% (active)
same,growth inhibition,[12]; at 100.0 µM,98% (active)
same,growth inhibition,[13]; at 1.2 µM,-2%
same,growth inhibition,[13]; at 3.7 µM,4%
same,growth inhibition,[13]; at 11.0 µM,22%
same,growth inhibition,[13]; at 33.0 µM,94% (active)
same,growth inhibition,[13]; at 100.0 µM,98% (active)
same,growth inhibition,[14]; at 1.2 µM,-1%
same,growth inhibition,[14]; at 3.7 µM,4%
same,growth inhibition,[14]; at 11.0 µM,26%
same,growth inhibition,[14]; at 33.0 µM,97% (active)
same,growth inhibition,[14]; at 100.0 µM,99% (active)
same,growth inhibition,[15]; [17],7%
same,growth inhibition,[15]; [18],94% (active)
same,growth inhibition,[15]; at 50.0 µM,23.6%
same,growth inhibition,[16]; at 1.2 µM,-2%
same,growth inhibition,[16]; at 3.7 µM,2%
same,growth inhibition,[16]; at 11.0 µM,21%
same,growth inhibition,[16]; at 33.0 µM,95% (active)
same,growth inhibition,[16]; at 100.0 µM,98% (active)
O=[n+]1c2ccc(Cl)cc2n([O-])c2ccc(Cl)cc21,growth inhibition,[1]; at 1.2 µM,5%
same,growth inhibition,[1]; at 3.7 µM,12%
same,growth inhibition,[1]; at 11.0 µM,23%
same,growth inhibition,[1]; at 33.0 µM,44%
same,growth inhibition,[1]; at 100.0 µM,57%
same,growth inhibition,[2]; at 1.2 µM,-2%
same,growth inhibition,[2]; at 3.7 µM,2%
same,growth inhibition,[2]; at 11.0 µM,2%
same,growth inhibition,[2]; at 33.0 µM,7%
same,growth inhibition,[2]; at 100.0 µM,12%
same,growth inhibition,[3]; at 1.2 µM,9%
same,growth inhibition,[3]; at 3.7 µM,18%
same,growth inhibition,[3]; at 11.0 µM,35%
same,growth inhibition,[3]; at 33.0 µM,57%
same,growth inhibition,[3]; at 100.0 µM,74% (active)
same,growth inhibition,[4]; at 1.2 µM,-3%
same,growth inhibition,[4]; at 3.7 µM,-1%
same,growth inhibition,[4]; at 11.0 µM,2%
same,growth inhibition,[4]; at 33.0 µM,5%
same,growth inhibition,[4]; at 100.0 µM,10%
same,growth inhibition,[5]; at 1.2 µM,9%
same,growth inhibition,[5]; at 3.7 µM,19%
same,growth inhibition,[5]; [17],-9%
same,growth inhibition,[5]; at 11.0 µM,39%
same,growth inhibition,[5]; at 33.0 µM,61%
same,growth inhibition,[5]; [18],47%
same,growth inhibition,[5]; at 50.0 µM,-5.4%
same,growth inhibition,[5]; at 100.0 µM,81% (active)
same,growth inhibition,[6]; at 1.2 µM,-1%
same,growth inhibition,[6]; at 3.7 µM,0%
same,growth inhibition,[6]; [17],1%
same,growth inhibition,[6]; at 11.0 µM,2%
same,growth inhibition,[6]; at 33.0 µM,9%
same,growth inhibition,[6]; [18],-5%
same,growth inhibition,[6]; at 50.0 µM,-1%
same,growth inhibition,[6]; at 100.0 µM,15%
same,growth inhibition,[7]; at 1.2 µM,0%
same,growth inhibition,[7]; at 3.7 µM,2%
same,growth inhibition,[7]; at 11.0 µM,4%
same,growth inhibition,[7]; at 33.0 µM,6%
same,growth inhibition,[7]; at 100.0 µM,10%
same,growth inhibition,[8]; [17],-4%
same,growth inhibition,[8]; [18],20%
same,growth inhibition,[8]; at 50.0 µM,13.3%
same,growth inhibition,[9]; at 1.2 µM,-1%
same,growth inhibition,[9]; at 3.7 µM,0%
same,growth inhibition,[9]; at 11.0 µM,0%
same,growth inhibition,[9]; at 33.0 µM,-1%
same,growth inhibition,[9]; at 100.0 µM,-1%
same,growth inhibition,[10]; [17],-10%
same,growth inhibition,[10]; [18],-13%
same,growth inhibition,[10]; at 50.0 µM,-74.2%
same,growth inhibition,[11]; at 1.2 µM,-1%
same,growth inhibition,[11]; at 3.7 µM,0%
same,growth inhibition,[11]; [17],11%
same,growth inhibition,[11]; at 11.0 µM,2%
same,growth inhibition,[11]; at 33.0 µM,9%
same,growth inhibition,[11]; [18],22%
same,growth inhibition,[11]; at 50.0 µM,-7.55%
same,growth inhibition,[11]; at 100.0 µM,14%
same,growth inhibition,[12]; at 1.2 µM,-5%
same,growth inhibition,[12]; at 3.7 µM,-8%
same,growth inhibition,[12]; at 11.0 µM,0%
same,growth inhibition,[12]; at 33.0 µM,-5%
same,growth inhibition,[12]; at 100.0 µM,10%
same,growth inhibition,[13]; at 1.2 µM,-1%
same,growth inhibition,[13]; at 3.7 µM,1%
same,growth inhibition,[13]; at 11.0 µM,0%
same,growth inhibition,[13]; at 33.0 µM,0%
same,growth inhibition,[13]; at 100.0 µM,5%
same,growth inhibition,[14]; at 1.2 µM,-6%
same,growth inhibition,[14]; at 3.7 µM,-27%
same,growth inhibition,[14]; at 11.0 µM,4%
same,growth inhibition,[14]; at 33.0 µM,21%
same,growth inhibition,[14]; at 100.0 µM,23%
same,growth inhibition,[15]; [17],11%
same,growth inhibition,[15]; [18],84% (active)
same,growth inhibition,[15]; at 50.0 µM,11.7%
same,growth inhibition,[16]; at 1.2 µM,4%
same,growth inhibition,[16]; at 3.7 µM,12%
same,growth inhibition,[16]; at 11.0 µM,25%
same,growth inhibition,[16]; at 33.0 µM,37%
same,growth inhibition,[16]; at 100.0 µM,63%
